# According to publication PMC5700166:
# Numbering of substitutions follows the chain as printed.
# Legend:
# Experiment in all cases: protein-binding microarray (PBM); PBM: ~300 nM protein, 6 mM HEPES pH 7.8, 80 mM KCl, 0.5 mM EDTA, 0.5 mM EGTA, 6% glycerol, 35 ng/ul poly-dIdC, 1% milk, 1 h, room temperature; Ap Aiptasia and Nv Nematostella (sea anemones) / Co Capsaspora / Aq Amphimedon (sponge) / Dm Drosophila / Hu human; RHD is the Rel homology domain; high values mean tight binding
# Details in all cases: dsDNA, one strand shown
# GST-Ap-NF-kB RHD = target: T1, GST-Ap-NF-kB RHD (Exaiptasia pallida (Aiptasia), UniProt A0A913YAJ5 2-422)
# T1 sequence: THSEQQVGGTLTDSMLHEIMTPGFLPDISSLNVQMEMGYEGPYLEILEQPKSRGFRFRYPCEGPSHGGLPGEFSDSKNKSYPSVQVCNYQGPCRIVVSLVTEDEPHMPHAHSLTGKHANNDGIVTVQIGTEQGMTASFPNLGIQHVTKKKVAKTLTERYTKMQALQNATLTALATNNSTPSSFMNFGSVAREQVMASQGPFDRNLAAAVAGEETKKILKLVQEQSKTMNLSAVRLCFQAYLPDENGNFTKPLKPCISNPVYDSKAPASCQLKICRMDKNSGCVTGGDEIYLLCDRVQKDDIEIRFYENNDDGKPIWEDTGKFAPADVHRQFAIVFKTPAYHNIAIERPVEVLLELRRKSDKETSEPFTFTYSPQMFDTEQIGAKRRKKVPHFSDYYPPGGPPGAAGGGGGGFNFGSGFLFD
# GST-Co-NF-kB = target: T2, GST-Co-NF-kB (Capsaspora owczarzaki, UniProt F1ARL5 200-546)
# T2 sequence: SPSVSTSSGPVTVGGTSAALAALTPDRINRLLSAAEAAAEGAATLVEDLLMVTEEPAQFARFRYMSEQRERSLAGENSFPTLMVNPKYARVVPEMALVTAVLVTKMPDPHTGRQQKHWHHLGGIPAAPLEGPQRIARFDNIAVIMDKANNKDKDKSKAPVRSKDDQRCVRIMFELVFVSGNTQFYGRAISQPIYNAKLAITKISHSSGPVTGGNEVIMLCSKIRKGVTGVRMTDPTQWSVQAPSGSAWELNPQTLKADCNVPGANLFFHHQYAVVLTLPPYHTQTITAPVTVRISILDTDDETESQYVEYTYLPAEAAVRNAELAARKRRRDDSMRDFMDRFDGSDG
# GST-Dm-Relish = target: T3, GST-Dm-Relish (Drosophila melanogaster, UniProt Q94527 99-473)
# T3 sequence: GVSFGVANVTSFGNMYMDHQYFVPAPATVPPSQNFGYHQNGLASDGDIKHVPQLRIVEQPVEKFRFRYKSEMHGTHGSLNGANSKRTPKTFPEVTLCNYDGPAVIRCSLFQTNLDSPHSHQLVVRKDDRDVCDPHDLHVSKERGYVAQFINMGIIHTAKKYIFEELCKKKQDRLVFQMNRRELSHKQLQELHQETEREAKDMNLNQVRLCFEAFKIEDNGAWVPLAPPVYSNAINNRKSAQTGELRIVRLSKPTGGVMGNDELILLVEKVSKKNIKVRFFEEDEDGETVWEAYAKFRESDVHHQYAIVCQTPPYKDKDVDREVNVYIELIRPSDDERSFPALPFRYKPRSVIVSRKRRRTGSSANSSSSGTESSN
# GST-Aq-NF-kB = target: T4, GST-Aq-NF-kB (Amphimedon queenslandica, UniProt A9Y5G7 2-389)
# T4 sequence: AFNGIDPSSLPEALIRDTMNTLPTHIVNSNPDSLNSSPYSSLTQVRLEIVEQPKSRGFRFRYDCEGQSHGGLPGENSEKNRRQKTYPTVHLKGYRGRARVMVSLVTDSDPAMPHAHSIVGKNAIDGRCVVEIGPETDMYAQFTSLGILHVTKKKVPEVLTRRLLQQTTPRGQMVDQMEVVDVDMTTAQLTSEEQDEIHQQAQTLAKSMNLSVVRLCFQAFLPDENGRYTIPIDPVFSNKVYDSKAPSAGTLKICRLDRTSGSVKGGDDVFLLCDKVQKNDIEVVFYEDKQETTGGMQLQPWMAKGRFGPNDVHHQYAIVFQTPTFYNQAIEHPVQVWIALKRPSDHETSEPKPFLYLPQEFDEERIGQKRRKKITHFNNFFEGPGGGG
# [1] = target: T5, GST-Nv-NF-kB (Cys allele) (Nematostella vectensis, UniProt E5G601 2-411)
# T5 sequence: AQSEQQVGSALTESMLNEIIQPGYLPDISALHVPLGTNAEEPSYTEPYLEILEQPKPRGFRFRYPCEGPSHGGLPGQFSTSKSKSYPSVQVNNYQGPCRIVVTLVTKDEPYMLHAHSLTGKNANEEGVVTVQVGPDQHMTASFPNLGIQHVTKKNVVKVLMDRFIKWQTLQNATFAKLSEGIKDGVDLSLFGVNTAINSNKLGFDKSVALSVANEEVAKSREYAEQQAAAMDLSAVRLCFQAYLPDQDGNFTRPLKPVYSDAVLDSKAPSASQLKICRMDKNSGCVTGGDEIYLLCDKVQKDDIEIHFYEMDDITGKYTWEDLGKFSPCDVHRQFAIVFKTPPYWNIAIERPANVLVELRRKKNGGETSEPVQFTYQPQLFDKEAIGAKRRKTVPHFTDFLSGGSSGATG
# [2] = target: T6, GST-Nv-NF-kB (Ser allele) (Nematostella vectensis, UniProt A7UNT2 2-411)
# T6 sequence: T5 sequence with Q21R, C66S, S207N, E215Q, V217A, E225K, A268E, D399E
sequence,measurement,setting,value
CCGATTAACATCACGGACACCCCTGATGTTAATCGGGTCTTGATTCGCTTGACGCTGCTG,binding signal,GST-Ap-NF-kB RHD,1.65 z-score
same,binding signal,GST-Co-NF-kB,1.34 z-score
same,binding signal,GST-Dm-Relish,1.95 z-score
same,binding signal,GST-Aq-NF-kB,2.16 z-score
CCGATTAACATCACGGAATGCCCTGATGTTAATCGGGTCTTGATTCGCTTGACGCTGCTG,binding signal,GST-Ap-NF-kB RHD,1.03 z-score
same,binding signal,GST-Dm-Relish,1.71 z-score
same,binding signal,GST-Aq-NF-kB,2.6 z-score
CCGATTAACATCAAGGAAAGCCCTGATGTTAATCGGGTCTTGATTCGCTTGACGCTGCTG,binding signal,GST-Ap-NF-kB RHD,1.19 z-score
same,binding signal,GST-Dm-Relish,3.3 z-score
same,binding signal,GST-Aq-NF-kB,3.45 z-score
CCGATTAACATCAAGGAATGCCCTGATGTTAATCGGGTCTTGATTCGCTTGACGCTGCTG,binding signal,GST-Ap-NF-kB RHD,1.68 z-score
same,binding signal,GST-Dm-Relish,1.35 z-score
same,binding signal,GST-Aq-NF-kB,2.68 z-score
CCGATTAACATCAGTGTCCCGTTTGATGTTAATCGGGTCTTGATTCGCTTGACGCTGCTG,binding signal,[1],2.18 z-score
same,binding signal,GST-Aq-NF-kB,1.32 z-score
CCGATTAACATCAGGAGGTTCCCTGATGTTAATCGGGTCTTGATTCGCTTGACGCTGCTG,binding signal,GST-Ap-NF-kB RHD,2.28 z-score
same,binding signal,GST-Dm-Relish,2.47 z-score
same,binding signal,GST-Aq-NF-kB,3.68 z-score
CCGATTAACATCAGAAATGGGAATGATGTTAATCGGGTCTTGATTCGCTTGACGCTGCTG,binding signal,[1],2.45 z-score
same,binding signal,GST-Co-NF-kB,1.87 z-score
same,binding signal,GST-Aq-NF-kB,2.5 z-score
CCGATTAACATCACGGAAATTTATGATGTTAATCGGGTCTTGATTCGCTTGACGCTGCTG,binding signal,GST-Co-NF-kB,1.07 z-score
same,binding signal,GST-Dm-Relish,1.11 z-score
same,binding signal,GST-Aq-NF-kB,1.74 z-score
CCGATTAACATCATTTCCCAAAATGATGTTAATCGGGTCTTGATTCGCTTGACGCTGCTG,binding signal,[1],2.55 z-score
same,binding signal,GST-Co-NF-kB,1.54 z-score
same,binding signal,GST-Dm-Relish,1.36 z-score
same,binding signal,GST-Aq-NF-kB,1.26 z-score
CCGATTAACATCACTTTGGGAAATGATGTTAATCGGGTCTTGATTCGCTTGACGCTGCTG,binding signal,[1],1.89 z-score
same,binding signal,GST-Co-NF-kB,2.05 z-score
same,binding signal,GST-Aq-NF-kB,1.28 z-score
CCGATTAACATCATTGGGAAAAATGATGTTAATCGGGTCTTGATTCGCTTGACGCTGCTG,binding signal,[1],2.44 z-score
same,binding signal,GST-Co-NF-kB,3.75 z-score
same,binding signal,GST-Aq-NF-kB,1.92 z-score
CCGATTAACATCAGTAGTGGGGCTGATGTTAATCGGGTCTTGATTCGCTTGACGCTGCTG,binding signal,[1],1.01 z-score
same,binding signal,GST-Aq-NF-kB,1.72 z-score
CCGATTAACATCAGGAATATACCTGATGTTAATCGGGTCTTGATTCGCTTGACGCTGCTG,binding signal,[1],1.47 z-score
same,binding signal,GST-Dm-Relish,1.86 z-score
same,binding signal,GST-Aq-NF-kB,1.69 z-score
CCGATTAACATCAAGGTATTTCCTGATGTTAATCGGGTCTTGATTCGCTTGACGCTGCTG,binding signal,[1],1.66 z-score
same,binding signal,[2],1.29 z-score
same,binding signal,GST-Dm-Relish,3.08 z-score
same,binding signal,GST-Aq-NF-kB,3.84 z-score
CCGATTAACATCAACCATGGGAATGATGTTAATCGGGTCTTGATTCGCTTGACGCTGCTG,binding signal,[1],1.18 z-score
same,binding signal,GST-Co-NF-kB,1.67 z-score
same,binding signal,GST-Aq-NF-kB,1.99 z-score
CCGATTAACATCAAATTGGGAAATGATGTTAATCGGGTCTTGATTCGCTTGACGCTGCTG,binding signal,[1],2.55 z-score
same,binding signal,GST-Co-NF-kB,1.89 z-score
same,binding signal,GST-Aq-NF-kB,1.16 z-score
CCGATTAACATCACATTGGGAAATGATGTTAATCGGGTCTTGATTCGCTTGACGCTGCTG,binding signal,[1],2.26 z-score
same,binding signal,GST-Co-NF-kB,2.31 z-score
same,binding signal,GST-Dm-Relish,1.18 z-score
same,binding signal,GST-Aq-NF-kB,1.18 z-score
CCGATTAACATCAATTCCCATGATGATGTTAATCGGGTCTTGATTCGCTTGACGCTGCTG,binding signal,[1],2.46 z-score
same,binding signal,GST-Co-NF-kB,1.75 z-score
same,binding signal,GST-Aq-NF-kB,1.67 z-score
CCGATTAACATCAGGGCAGTACCTGATGTTAATCGGGTCTTGATTCGCTTGACGCTGCTG,binding signal,[1],1.21 z-score
same,binding signal,GST-Dm-Relish,1.84 z-score
same,binding signal,GST-Aq-NF-kB,3.03 z-score
CCGATTAACATCAGGAAAAAACCTGATGTTAATCGGGTCTTGATTCGCTTGACGCTGCTG,binding signal,[1],1.77 z-score
same,binding signal,[2],2.77 z-score
same,binding signal,GST-Dm-Relish,3.66 z-score
same,binding signal,GST-Aq-NF-kB,3.37 z-score
CCGATTAACATCAGGGTTAGTTGTGATGTTAATCGGGTCTTGATTCGCTTGACGCTGCTG,binding signal,GST-Co-NF-kB,1.11 z-score
same,binding signal,GST-Aq-NF-kB,1.57 z-score
CCGATTAACATCAACGGAAATTCTGATGTTAATCGGGTCTTGATTCGCTTGACGCTGCTG,binding signal,GST-Co-NF-kB,1.34 z-score
same,binding signal,GST-Aq-NF-kB,1.24 z-score
CCGATTAACATCAAGGAATTTCCTGATGTTAATCGGGTCTTGATTCGCTTGACGCTGCTG,binding signal,[1],1.75 z-score
same,binding signal,GST-Dm-Relish,2.04 z-score
same,binding signal,GST-Aq-NF-kB,4.35 z-score
CCGATTAACATCAACTATCCCGCTGATGTTAATCGGGTCTTGATTCGCTTGACGCTGCTG,binding signal,GST-Co-NF-kB,1.37 z-score
same,binding signal,GST-Aq-NF-kB,1.07 z-score
CCGATTAACATCAGGAAATTTCCTGATGTTAATCGGGTCTTGATTCGCTTGACGCTGCTG,binding signal,[1],1.72 z-score
same,binding signal,GST-Dm-Relish,1.75 z-score
same,binding signal,GST-Aq-NF-kB,3.27 z-score
CCGATTAACATCAAGGACTTTCCTGATGTTAATCGGGTCTTGATTCGCTTGACGCTGCTG,binding signal,[1],1.03 z-score
same,binding signal,GST-Dm-Relish,3.11 z-score
same,binding signal,GST-Aq-NF-kB,4.6 z-score
CCGATTAACATCAGAAATTACCATGATGTTAATCGGGTCTTGATTCGCTTGACGCTGCTG,binding signal,[1],1.45 z-score
same,binding signal,GST-Dm-Relish,2.33 z-score
same,binding signal,GST-Aq-NF-kB,1.16 z-score
CCGATTAACATCAACTTTGGGAATGATGTTAATCGGGTCTTGATTCGCTTGACGCTGCTG,binding signal,[1],1.04 z-score
same,binding signal,GST-Co-NF-kB,1.7 z-score
same,binding signal,GST-Aq-NF-kB,1.56 z-score
CCGATTAACATCACAAATGGGAATGATGTTAATCGGGTCTTGATTCGCTTGACGCTGCTG,binding signal,[1],1.95 z-score
same,binding signal,GST-Co-NF-kB,1.92 z-score
same,binding signal,GST-Dm-Relish,1.56 z-score
same,binding signal,GST-Aq-NF-kB,2.36 z-score
CCGATTAACATCAGGAATTTACCTGATGTTAATCGGGTCTTGATTCGCTTGACGCTGCTG,binding signal,[1],3.18 z-score
same,binding signal,GST-Dm-Relish,4.54 z-score
same,binding signal,GST-Aq-NF-kB,4.81 z-score
CCGATTAACATCAGGAGTATCCCTGATGTTAATCGGGTCTTGATTCGCTTGACGCTGCTG,binding signal,GST-Co-NF-kB,1.01 z-score
same,binding signal,GST-Aq-NF-kB,3.53 z-score
CCGATTAACATCAGGTAATTTACTGATGTTAATCGGGTCTTGATTCGCTTGACGCTGCTG,binding signal,[1],1.68 z-score
same,binding signal,GST-Co-NF-kB,1.89 z-score
same,binding signal,GST-Dm-Relish,5.32 z-score
same,binding signal,GST-Aq-NF-kB,2.13 z-score
CCGATTAACATCAATTGGGAAATTGATGTTAATCGGGTCTTGATTCGCTTGACGCTGCTG,binding signal,[1],3.36 z-score
same,binding signal,[2],3.48 z-score
same,binding signal,GST-Co-NF-kB,1.8 z-score
same,binding signal,GST-Dm-Relish,1.48 z-score
same,binding signal,GST-Aq-NF-kB,1.63 z-score
